Screens from PubChem.
ROC1-CUL1 inh – inhibitors of human ROC1-CUL1 ubiquitin ligase activity; P62877+Q13616; in vitro K48 di-Ub FRET, acceptor:donor ratio, 45 min; inhibition, % at 10 µM; 140,000 compounds, 0.6% hits; AID 1347404; in the data active = inhibition above about 25%
* = called active by the depositor. The full list was thinned out, with hits kept by preference.

SMILES	ROC1-CUL1 inh
O=[N+]([O-])c1cc(N=Cc2ccc3ccccc3c2)ccc1Cl	-5
Cc1nn(C)c(C)c1C(C)NC1CCN(c2ccc(C(=O)NCc3ccc4c(c3)OCO4)cc2)CC1 (stereo not drawn)	10
N=C1/C(=C/c2cccc(Br)c2)C(=O)N=C2SC(C(F)(F)F)=NN12	-2
CCc1c(OC(C)=O)c2ccccc2n(C)c1=O	8
CN1c2ccccc2N(C)C1c1cccs1	6
Cc1c(/C=C2\C(=N)N3N=C(C(F)(F)F)SC3=NC2=O)c2ccccc2n1Cc1ccc(F)cc1	4
Cc1oc(-c2ccccc2NS(=O)(=O)c2cccc(F)c2)nc1CNC(=O)COc1ccccc1	-6
CN(C)c1nccc(Nc2ccccc2)n1	-5
Cc1cc(/C=C2/C(=O)NC(=S)N(c3ccc(Br)cc3)C2=O)c(C)n1-c1ccccc1	8
CC(=O)N1CCC(N2CCCC(C(=O)NCCc3ccccc3)C2)CC1 (stereo not drawn)	0
O=S(=O)(CNC(=S)c1ccccc1)c1ccccc1	35*
CCCCCCSc1nc2nc(C)cc(C)n2n1	7
OCCC#Cc1ccc(CN2CC[C@@H](N3CCCCCC3)[C@H](O)C2)cc1	-7
Cc1ccc(C(=O)O)cc1-c1ccc(/C=C2\SC(=O)N(Cc3ccc(F)cc3)C2=O)o1	-5
Cc1sc2nc(-c3ccc(-c4ccc(Cl)c(C(=O)O)c4)o3)[nH]c(=O)c2c1C	47*
Cc1ccc(C2C(C)C(N3CCC(C(=O)NC(C)Cc4ccco4)CC3)NS2(=O)=O)cc1C (stereo not drawn)	-7
Cc1ccc(NC(=O)CN2C(=O)c3ccc4c5c(ccc(c35)C2=O)CC4)cc1	38*
O=C1NN(c2ccc(I)cc2)C(=O)/C1=C\c1cccs1	4
O=C1C(Cc2cc(Br)cc(Br)c2O)=NC(=S)N1c1ccc(Cl)cc1	100*
O=C1CCC(c2ccc(NC(=O)CCC(=O)Oc3ccccc3)cc2)=NN1	-1
CCOc1ccc(S(=O)(=O)Nc2cc3c(C(=O)OC)c(COC)oc3c3ccccc23)cc1	4
Cc1ccc(N2NC(=O)/C(=C/c3ccc(F)cc3)C2=O)cc1Cl	50*
OC1(c2ccc(Cl)cc2)CC(C(F)(F)F)=NN1c1nc2ccccc2s1 (stereo not drawn)	0
Nc1c(C(=O)Nc2ccccc2OC(F)F)sc2ncccc12	4
CC(C)C(C)OC1CC(=O)CC2C(=O)c3c(O)ccc(O)c3C(=O)C12 (stereo not drawn)	60*
SMILES	ROC1-CUL1 inh
CCC(C)NS(=O)(=O)Cc1ccc(Cl)cc1Cl (stereo not drawn)	11
CCC(CC)C(=O)Nc1cccc(/C(C)=N/NC(=O)c2csc3ccccc23)c1	4
COC(=O)[C@@H]1CCCN1C(=O)Cc1ccc(N2CCC(NCc3ccc4c(c3)OCO4)CC2)cc1	7
CCOc1c(/C=C(\C#N)C(N)=O)c2ccccc2n1CC	3
Cc1nc(SCC(=O)Nc2ccc3c(c2)OCCO3)c2c3c(sc2n1)CCCC3	42*
COc1ccc(C(=O)Nc2ccc3c(c2)C(=O)N(C2CCCCC2)C3=O)cc1	11
CCOc1cc(C(c2c(C)[nH]n(-c3ccccc3)c2=O)c2c(C)[nH]n(-c3ccccc3)c2=O)ccc1O	39*
O=C(Nc1cccc(Br)c1)c1ccc(-c2ccccc2)cc1	-7
Cc1c(C(C)NCC(C)(C)C)cnn1-c1ccccc1 (stereo not drawn)	1
CCCCn1c(N=Cc2ccc(C)cc2O)nc2ccccc21	1
Cc1ccc(-c2nc3c(c(SCC(=O)Nc4cccc(C(=O)O)c4)n2)Cc2cccc(C)c2O3)cc1	31*
O=C(O)c1cccc(-c2ccc(-c3nc4sc5c(c4c(=O)[nH]3)CCCC5)o2)c1	97*
Cn1c(=O)[nH]c(=O)c2c1nc1n(-c3ccccc3)c(-c3ccc(F)cc3)cn21	0
Cc1cc(O)ccc1NS(=O)(=O)c1ccccc1	9
O=C1NN(c2cccc(Br)c2)C(=O)/C1=C\c1cccc(OC(=O)c2cccs2)c1	87*
Cc1ccccc1-c1cn2c(C(=O)N(C)CCN3CCOCC3)csc2n1	6
N#CC(=Cc1ccsc1)C(N)=S	-2
CCCC(C(=O)O)N1C(=O)/C(=C/C(C)=C/c2ccccc2)SC1=S (stereo not drawn)	29*
CC(=O)c1cc2c3c(c1)C1C=CCC1C(c1ccc([N+](=O)[O-])cc1)N3CC1CC=CC21 (stereo not drawn)	-2
O=C(c1cn(C/C=C/c2ccccc2)nn1)N1CCN(Cc2cccs2)CC1	4
CCOC(=O)C1=C(c2ccccc2)N=c2s/c(=C\c3cc([N+](=O)[O-])ccc3O)c(=O)n2C1c1cccc(OC)c1 (stereo not drawn)	60*
OCCC#Cc1ccc(CN2CCc3onc(-c4ccccc4)c3C2)cc1	3
Cc1[nH]n(-c2ccccc2)c(=O)c1C(C[N+](=O)[O-])c1ccc(Br)cc1 (stereo not drawn)	70*
Cc1[nH]n(-c2ccccc2)c(=O)c1C(C[N+](=O)[O-])c1ccc(Cl)cc1 (stereo not drawn)	2
NS(=O)(=O)c1ccc(-c2ccc(/C=C3/C(=O)NN(c4cccc(F)c4)C3=O)o2)cc1	44*
SMILES	ROC1-CUL1 inh
O=C(O)c1cccc(-c2ccc(CNC3CCCC3)o2)c1	-6
CCN(CC)CC(O)COc1ccc(CN2CCOCC2)cc1OC (stereo not drawn)	-9
COc1ccccc1CCN1CCCC(CN(C)C(=O)CCc2cccnc2)C1 (stereo not drawn)	-5
CCCCCCOC(=O)C(CCCCN1C(=O)c2ccccc2C1=O)N1C(=O)c2ccccc2C1=O (stereo not drawn)	5
C/C(=N\OCc1nc2c3c4c(sc3ncn2n1)CCCC4)c1ccc(C)cc1	0
Cc1cc(C)c2c3c(sc2n1)C(c1ccc(Cl)cc1)C(C#N)C(=N)O3 (stereo not drawn)	2
CCC(CC)C(=O)N1CCN(S(=O)(=O)c2ccc(F)cc2)CC1	7
O=C(Nc1ccc(O)cc1)C1CCCCC1	-6
CC(C)(C)CN1CCC(C2CCN(C(=O)c3ccnnc3)CC2)C1 (stereo not drawn)	5
COC(=O)C1C(=N)N(c2cccc(Cl)c2C)C2=C(C(=O)CCC2)C1c1ccc(Cl)cc1 (stereo not drawn)	-1
CCSc1nnc(NC(=O)C(C(F)(F)F)C(F)(F)F)s1	32*
COc1ccc(C(C2C(=O)Oc3ccc(C)cc3C2=O)C2C(=O)Oc3ccc(C)cc3C2=O)cc1 (stereo not drawn)	69*
CC(=O)OC1CC[C@](C)(C2CC[C@]3(C)C(C(C)CCCC(C)C)CCC3C2C(=O)O)C(=O)C1 (stereo partly drawn)	-1
O=C(CSc1ncccn1)NCC1Cc2cc(-c3ccsc3)cc(Cl)c2O1 (stereo not drawn)	4
N#CC1C(=N)C(C#N)(C#N)C2=CCN(Cc3ccccc3)CC2C1c1cccc(F)c1 (stereo not drawn)	8
CC1=NN(c2ccccc2)C(=O)/C1=C\c1ccc(C(C)(C)C)cc1	40*
[O-][n+]1oc2c(Br)cc(Br)cc2c1-c1ccccc1	9
CCOc1ccc(/C=c2/sc3n(c2=O)C(c2cc(OC)ccc2OC)C2=C(N=3)c3ccccc3CC2)cc1 (stereo not drawn)	7
C[n+]1c2ccccc2n2nc3c(cc21)c1cccc2cccc3c21	13
CC1=CN2C(=N)/C(=C/c3cn(CCOc4ccc(C(C)(C)C)cc4)c4ccccc34)C(=O)N=C2S1	4
O=C(NC1=NN(c2c(Cl)cc(Cl)cc2Cl)C(=O)/C1=C/c1ccc(O)cc1)c1cccc([N+](=O)[O-])c1	60*
CC(C)CCNC(=O)C1CCN(S(=O)(=O)N(C)C)CC1	8
COc1ccc(N2Cc3ccc(C(=O)N/N=C\c4ccccc4OC)cc3C2)cc1	-5
O=C1C(Oc2ccccc2)C2(c3ccc(Cl)cc3)CC(c3ccccc3)Sc3ccccc3N12 (stereo not drawn)	2
O=C1NN(c2ccc(F)cc2)C(=O)/C1=C\c1ccc(F)cc1	-1
